Only some compounds are listed: those with a hit (about 8.3% of all), similar ones and a draw of the others.
Giardia killer = kills Giardia lamblia; Giardia lamblia trophozoite viability; activity change, % at 7.66 µM, hits read low; 340,000 tested, 0.15% active; in the data active means activity change below about -80%; inconclusive means between about -30% and that limit;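 further: parasites exposed to compound for two days anaerobically before the ATP read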
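Trophozoites 100 cells/well + cpd; 48 hrs, 37 deg C, anaerobic. ATPLite 1-Step added, 15-30 min RT, luminescence read (ATP-based viability).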
Chronic BCR inh = inhibitors of chronic active B-cell receptor signaling; ABC-DLBCL IkBa-CBG/CBR reporter, luminescence ratio, 4 h; Potency, µM (top dose mostly 46.1 µM), hits mostly inhibitors; 340,000 tested, 0.05% active; AID 493014; active means well fitted inhibition curve with a large enough effect in the signal ratio, with a control signal flat, not every such curve was filed as active; inconclusive means small, poorly fitted or top-dose-only effect, or effect the other way, or a change in a side signal; the % refers to the signal ratio
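TMD8 ABC-DLBCL cells carrying doxycycline-inducible green luciferase fused to IkappaBalpha plus unfused red luciferase were exposed to compounds (up to 46 uM) for 4 hrs at 37C. Activity came from the overlap-corrected green/red luminescence ratio.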
RORgamma inh = ROR gamma (mouse) transcription inhibition; P51450; Drosophila S2 Gal4-RORgamma UAS-luciferase reporter, 20 h; Potency, µM (doses to about 53.6 µM), usual class: inhibitors; 310,000 tested, 5.4% active; further: nearly all actives have a fitted effect of over 60% in size
Target sequence (P51450 whole entry, looked up, the tested form may be a part): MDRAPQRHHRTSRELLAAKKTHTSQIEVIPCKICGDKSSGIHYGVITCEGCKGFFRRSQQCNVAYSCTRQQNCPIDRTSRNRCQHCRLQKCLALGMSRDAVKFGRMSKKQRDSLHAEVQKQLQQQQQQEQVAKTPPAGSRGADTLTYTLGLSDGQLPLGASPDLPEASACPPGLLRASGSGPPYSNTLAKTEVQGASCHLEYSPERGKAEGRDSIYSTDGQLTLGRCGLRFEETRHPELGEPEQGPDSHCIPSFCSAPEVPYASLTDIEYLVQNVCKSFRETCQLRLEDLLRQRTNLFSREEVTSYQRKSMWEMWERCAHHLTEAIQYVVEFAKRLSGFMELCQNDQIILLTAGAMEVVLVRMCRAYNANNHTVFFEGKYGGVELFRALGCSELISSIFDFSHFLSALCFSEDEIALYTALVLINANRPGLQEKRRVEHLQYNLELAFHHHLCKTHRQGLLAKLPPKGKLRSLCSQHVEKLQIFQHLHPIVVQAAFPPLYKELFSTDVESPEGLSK
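Compounds are pin-transferred onto Drosophila Schneider cells expressing a copper-inducible Gal4–ROR gamma transactivation domain fusion. After 1 hr, copper sulfate is added to 700 uM final; luciferase is read 20 hr later.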
SW480 rereplic = induces DNA re-replication in SW480 colon adenocarcinoma cells. SW480 DNA re-replication, Hoechst DNA content imaging, 48 h. AID 624297. Potency, µM (doses to about 46.1 µM), most hits filed as activators. 340,000 tested, 1.8% active; further: nearly all actives have a fitted effect of over 55% in size
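Readout is total intensity of Hoechst-stained nuclei, excited at 405 nm and collected at 500-530 nm. Compound treatment lasted 48 hr at 37 C in 5% CO2 before staining.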
MCF10A rerep = induces DNA re-replication in MCF 10a normal breast cells. MCF 10A DNA re-replication, Hoechst nuclear intensity, 48 h. Potency, µM (top dose mostly 46.1 µM), most hits filed as activators. 350,000 tested, 2.9% active. AID 624296; further: nearly all actives have a fitted effect of over 50% in size
VP16 counter = Gal4-VP16 reporter inhibition counter-screen. 310,000 tested, 3.5% active. Potency, µM (highest dose often 53.6 µM), hits mostly inhibitors. Drosophila S2 Gal4-VP16 UAS-luciferase, luminescence, 20 h;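 further: Gal4-VP16 expression switched on by copper sulfate through the metallothionein promoter; nearly all actives have a fitted effect of over 50% in size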
A number is an active result; . = inactive; ? = inconclusive; / = no result shown; [ ] = dose if it differs, or a comment. Unless noted, the call rests on the fitted dose curve; in most records, active means well fitted curve in the direction sought with a large enough effect; inconclusive means small, poorly fitted or top-dose-only effect, or another doubt; inactive means no such curve, though single readings can be large; an effect the other way counts as inactive or inconclusive.

SMILES | Giardia killer | Chronic BCR inh | RORgamma inh | SW480 rereplic | MCF10A rerep | VP16 counter
CCCCc1ccc(NC(=O)CSc2nnc(C)c(=O)n2N)cc1 | . | . | ? | ? | . | .
Cc1cc(CSCc2ccc(Cl)cc2)no1 | . | . | . | . | ? | .
Cc1ccc(C)c(S(=O)(=O)N2CCCCC2CCNC(=O)C(=O)NCCc2ccco2)c1 (configuration not stated) | . | . | / | . | . | /
COc1ccc(-n2ncc3c(=O)n(CC(=O)NC(C)C)cnc32)cc1 | . | . | . | . | 0.92µM | .
CCCCCCCCCCCCCCC[C@H](O)[C@H](N)CO | / | / | ? | . | ? | ?
Cc1[nH]n(-c2ccccc2)c(=O)c1C=Nc1ccc(S(=O)(=O)N=C(N)N)cc1 | . | . | . | . | . | .
COc1cc2oc3ccc(C#Cc4ccccn4)cc3c(=O)c2cc1OC | . | / | / | ? | 21µM | /
O=C(Cn1c(=O)c2cccn2c2ccccc21)NCCCN1CCCCC1 | . | . | . | . | . | .
COc1ccc(C2CC(c3ccncc3)=NN2c2ccc(S(N)(=O)=O)cc2)cc1 (configuration not stated) | . | ? | / | 18µM | 2.9µM | /
Cn1c2c(c(=O)n(C)c1=O)[C@@]1(C(=O)Nc3ccccc31)C(C#N)=C(N)O2 | . | ? | 20µM | . | . | ?
O=C(COC(=O)CNS(=O)(=O)c1ccccc1)Nc1ncc(Cl)cc1Cl | . | . | / | . | . | /
Cc1nnc(SCC(=O)N(CC(C)C)c2c(N)n(Cc3ccccc3)c(=O)[nH]c2=O)n1N | . | . | / | 1.3µM | . | /
CC(=O)N1c2ccc(S(=O)(=O)N3CCC(C(=O)Nc4ccc(F)cc4)CC3)cc2CC1C (configuration not stated) | . | . | ? | . | . | ?
O=C1CC(Sc2nnc(-c3ccccc3)o2)C(=O)N1c1ccccc1 (configuration not stated) | . | ? | 1.26µM | 7.31µM | 5.8µM | 3.98µM
Cc1ccc2nc(N3C(=O)C(O)=C(C(=O)c4ccc(C)o4)C3c3ccco3)sc2c1 (configuration not stated) | . | . | / | . | 18µM | /
O=C(O)CCCCCN1C(=O)C(O)=C(C(=O)/C=C/c2ccccc2)C1c1cccc([N+](=O)[O-])c1 (configuration not stated) | . | . | . | . | . | .
O=C(NC(=O)C(F)(F)F)Nc1ccc(S(=O)(=O)Nc2nccs2)cc1 | ? | . | .[1.91 µM] | . | . | .
Cc1ccc(Cn2nnc3c(=O)[nH]c(C4CCN(S(=O)(=O)c5ccccc5F)CC4)nc32)cc1 | . | . | . | . | . | .
O=C(Nc1cccc(Cl)c1)Nc1nnc(-c2ccncc2)s1 | . | . | ? | 11.6µM | 5.8µM | .
OCC1CCCN(c2nc(CN3CCCCC3)nc3scc(-c4ccccc4)c23)C1 (configuration not stated) | . | ? | . | ? | . | .
COC(=O)CNC(=O)COC(=O)/C=C/c1ccccc1[N+](=O)[O-] | . | . | . | . | 5.8µM | .
O=C1C(Cc2ccccc2)Nc2ncnc(N3CCc4ccccc4C3)c2N1Cc1ccc(Cl)cc1 (configuration not stated) | ? | . | / | ? | 23µM | /
O=C(Cn1nc(-c2ccccc2F)ccc1=O)Nc1ccc(S(=O)(=O)N2CCCCCC2)cc1 | . | . | . | 15µM | . | .
CN(C)/C=C(\C#N)C(=O)N/N=C(\CC(=O)C(F)(F)F)c1ccco1 | . | ? | 4.5µM | . | . | .[10 µM]
CCOC(=O)N1CCN(C(=O)c2cc(-c3ccncc3)nc3ccccc23)CC1 | . | . | / | 18µM | ? | /
SMILES | Giardia killer | Chronic BCR inh | RORgamma inh | SW480 rereplic | MCF10A rerep | VP16 counter
Cc1cc(C(=O)N2CCCC(C(=O)c3cccc(C(F)(F)F)c3)C2)n[nH]1 (configuration not stated) | . | . | . | . | . | .
CC(=O)Nc1cc(C(F)(F)F)ccc1Oc1cccc(Br)c1 | . | . | ? | ? | ? | 12.6µM
CCCOc1ccc(-c2c(C(=O)N/N=C/c3ccccc3OCC)nnn2-c2nonc2N)cc1 | . | . | . | . | . | .
CC(C)c1ccc2c(c1)CCC1C(C)(CN)CCCC21C (configuration not stated) | . | . | . | 3.3µM | 16µM | .
Cc1cccn2c(=O)c3cc(C#N)c(=N)n(CCN4CCOCC4)c3nc12 | . | ? | . | . | . | .
O=C(c1cccs1)N1CCCC(c2nc3c(nnn3Cc3ccccc3Cl)c(=O)[nH]2)C1 (configuration not stated) | . | . | ? | . | . | .
O=C(Nc1cccc(S(=O)(=O)N2CCCCC2)c1)C1=NN(c2ccccc2)C(=O)CC1 | ? | . | / | . | . | /
COc1cnc(N(C)C)nc1Sc1ccc(Cl)cc1 | . | . | . | . | ? | .
CCN(CC)S(=O)(=O)c1cccc(NC(=O)CNc2cccc(S(=O)(=O)N3CCCC3)c2)c1 | . | . | . | . | ? | 0.71µM
